Laboratory results published in PubChem BioAssay (NCATS).
Inconclusive results are not listed. Where a call stands in place of a potency, no number is given. Active and inactive are the calls of the source. The call rests on the fitted dose curve; in most records, active means well fitted inhibition curve with a large enough effect; inconclusive means small, poorly fitted or top-dose-only effect; inactive means no such curve, though single readings can be large or run the other way.

Key:
[1] = tested on: Zika virus NS2B-NS3 protease (unlinked complex); experiment: Primary screen GU Rhodamine qHTS for Zika virus inhibitors: Unlinked NS2B-NS3 protease assay (AID 1347159); further: nearly all actives have a fitted effect of over 60% in size
Summary of the method: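 Noncovalent NS2B hydrophilic domain–NS3 protease domain complex (25 nM) preincubated 15 min at room temperature with compounds (up to 114 microM) in 10 mM Tris-HCl pH 8.0, 0.01% Tween 20; 1.5 microM Rhodamine110 substrate added, fluorescence change over 15 min fitted to Hill equation.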

[2] = tested on: Zika virus NS2B-NS3 protease (linked construct); experiment: Primary screen NINDS Rhodamine qHTS for Zika virus inhibitors (AID 1347160); further: nearly all actives have a fitted effect of over 55% in size
Summary of the method: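 Purified linked NS2B-NS3 protease (NS2B hydrophilic domain joined to NS3 protease by flexible linker), 25 nM in 10 mM Tris-HCl pH 8.0, 0.01% Tween 20. Compounds titrated, 15 min preincubation at room temperature; 1.5 microM Rhodamine110 substrate, FITC fluorescence change over 15 min.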

Compound	Potency [1]	Potency [2]
CCOc1cc(C(C)(C)C)ccc1C1=N[C@@](C)(c2ccc(Cl)cc2)[C@@](C)(c2ccc(Cl)cc2)N1C(=O)N1CCN(CC(=O)N2CCOCC2)CC1	inactive	inactive
CCCCNc1ncc(-c2ccc(CN3CCOCC3)cn2)c(NC2CCC(O)CC2)n1 (stereo not drawn)	inactive	inactive
COc1cc(Br)c(S(=O)(=O)Nc2ccc(Cl)c(O[C@@H]3CCN(C)C3)c2)cc1OC	inactive	inactive
Cc1c[nH]c2ncnc(N3CCC(CN)(C(=O)Nc4cccc(OC(=O)N(C)C)c4)CC3)c12	inactive	inactive
CCNC(=O)C#Cc1ccc2c(C(=Nc3ccc(CN(C)C)cc3)c3ccccc3)c(O)[nH]c2c1	inactive	inactive
Cc1ccc(NC(=O)c2ccc(CN3CCNCC3)cc2)cc1Nc1nccc(-c2cccnc2)n1	inactive	inactive
Cc1cc(-c2nc(-c3ccc(OC(F)(F)F)cc3)no2)nn1Cc1ccnc(N2CCN(C3CC3)CC2)c1	inactive	inactive
CN1CCc2cc3c(cc2C(=O)Cc2cc4c(cc2C1)OCO4)OCO3	inactive	inactive
COc1ccccc1OCCN1CC(COc2cccc3[nH]c4ccccc4c23)OCC1=O (stereo not drawn)	inactive	inactive
CN(C)[C@@H]1CCc2[nH]c3ccc(NC(=O)c4ccc(F)cc4)cc3c2C1	inactive	inactive
C=C1C(=O)O[C@@H]2[C@H]1CC[C@H](C)[C@]1(CCC(=O)O1)C2(C)O (stereo partly drawn)	inactive	inactive
C=C[C@@]1(C)C=C2C(=O)C(O)=C3[C@](C)(C(=O)O)CC[C@@H]4C[C@]34[C@]2(O)C(=O)C1	inactive	inactive
CC(C)(C)[C@H](NC(=O)c1ccc(N)c(Cl)c1)C(=O)N1CCC[C@H]1C(=O)N[C@H](C#N)CC(=O)O	inactive	inactive
N#Cc1cnc2c(Cl)cc(NCc3cn(CCN4CCCCCC4)nn3)cc2c1Nc1ccc(F)c(Cl)c1	inactive	inactive
